The results in this text go back to PubChem BioAssay (NCATS).

Inconclusive results are not listed. A call without a number means that no potency is given here. Calls of active or inactive are those of the source. The call rests on the fitted dose curve; in most records, active means well fitted curve in the direction sought with a large enough effect; inconclusive means small, poorly fitted or top-dose-only effect, or another doubt; inactive means no such curve, though single readings can be large; an effect the other way counts as inactive or inconclusive.

Assay [1] concerns the target Aldehyde dehydrogenase, mitochondrial (Homo sapiens) (UniProt P05091). Put plainly: qHTS for Inhibitors of the Aldehyde Dehydrogenase Family (ALDH2) Primary screen (AID 2061308). Further: nearly all actives have a fitted effect of over 55% in size. Background: Quantitative high-throughput screening tests each substance at several concentrations.
Assay [2] concerns the target Retinaldehyde dehydrogenase 3 (Homo sapiens) (UniProt P47895). Put plainly: qHTS for Inhibitors of the Aldehyde Dehydrogenase Family (ALDH1A3) Primary screen (AID 2061315).

For `COc1ccc(-c2nnc3n2N=C(c2ccc(OC)c(OC)c2)CS3)cc1`, the Potency entry in assay [1] and in assay [2] was “inactive” in each case.

As to `Cc1cc(C)nc(NC(=S)N2CCN(c3cccc(C(F)(F)F)n3)CC2)c1`, the Potency result in assay [1] and in assay [2] was “inactive” throughout.

Take `COc1ccc(C2Nc3ccccc3C(=O)N2Cc2cccc(Cl)c2)cc1COc1ccc(NC(C)=O)cc1` (centres undefined): the Potency entry in assay [1] and in assay [2] was “inactive” throughout.

Take `CC(=O)Nc1sc2c(c1C#N)CCN(C(C)C)C2`: the Potency result in assay [1] and in assay [2] was “inactive” in each case.

As to `Cc1ccc(NS(=O)(=O)c2cc3c(cc2N[C@H](C)CO)NC(=O)CC3)cc1C`, the Potency entry in assay [1] and in assay [2] was “inactive” in each case.

Regarding `CC(C)c1ccccc1-c1nc(NCc2ccc(-c3cccnc3)cc2)c2occc2n1`, the Potency entry in assay [1] and in assay [2] was “inactive” each time.

Consider `O=C(OCC#CCSc1nnc(-c2cccc3ccccc23)o1)c1ccc(F)nc1`, for which the Potency result in assay [1] and in assay [2] was “inactive” throughout.

As to `Cc1ccccc1NS(=O)(=O)c1ccc2c(c1)CCC(=O)N2`, the Potency entry in assay [1] and in assay [2] was “inactive” in each case.

With `Cc1nnc(-c2cnn(C)c2N)n1Cc1cncn1C`, the Potency entry in assay [1] and in assay [2] was “inactive” each time.

`Cc1ccc(NS(=O)(=O)c2cc3c(cc2NCC(C)(C)O)NC(=O)CC3)cc1C`: the Potency result in assay [1] and in assay [2] was “inactive” in each case.

For `CCN(CC)CCn1c(-c2ccccc2)nc2c(NCCO)nc(C)nc21`, the Potency entry in assay [1] and in assay [2] was “inactive” in each case.

`COc1ccc(C2=Nn3c(nnc3-c3ccc(OC)c(OC)c3)SC2)cc1OC`: the Potency entry in assay [1] and in assay [2] was “inactive” each time.

As for `COc1ccc(C2c3c(ncn(CCc4ccccc4)c3=N)Oc3ccc4ccccc4c32)cc1OC` (centres undefined), the Potency entry in assay [1] and in assay [2] was “inactive” each time.

Consider `Cn1nnnc1Sc1ncnc2scc(-c3cccc4c3sc3ccccc34)c12`, for which the Potency result in assay [1] and in assay [2] was “inactive” each time.

For `Cc1ccc(-c2cnn(CC(=O)N(C)C(C)c3ccco3)c(=O)c2)cc1` (centres undefined), the Potency result in assay [1] and in assay [2] was “inactive” each time.

Consider `Cc1ccc(OCCn2c(CCNC(=O)c3ccc(Cl)cc3)nc3ccccc32)cc1`, for which the Potency entry in assay [1] and in assay [2] was “inactive” each time.

Consider `O=C1CCCC2=C1C(c1cnccc1C(F)(F)F)N=C(Nc1nc3ccccc3o1)N2` (centres undefined), for which the Potency entry in assay [1] and in assay [2] was “inactive” each time.
